Results filed as inconclusive are left out. Activity calls are given as the source filed them. Calls follow the shape of the dose curve; as a rule, active = well fitted inhibition curve with a large enough effect; inconclusive = small, poorly fitted or top-dose-only effect; inactive = flat fitted curve, though single readings scatter.
Legend:
Assay in all cases: qHTS profiling for inhibitors of Plasmodium falciparum proliferation (AID 504749); also: nearly all actives have a fitted effect of over 60% in size
Settings in all cases: P. falciparum in erythrocytes, SYBR Green DNA, 72 h; series mostly up to 28.7 µM
CP203 = test system: CP203
Summary of the method: (§1)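 SYBR Green fluorescence (ex 485 nm, em 535 nm) reports parasite DNA after 72 h compound exposure of infected red cells at 0.3% parasitemia, 2.5% hematocrit; signal normalized to 0.29 uM artemisinin and vehicle wells.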

CP217 = test system: CP217
Summary of the method: as §1

CP262 = test system: CP262
Summary of the method: as §1

CP266 = test system: CP266
Summary of the method: as §1

CP238 = test system: CP238
Summary of the method: as §1

CP247 = test system: CP247
Summary of the method: as §1

CP250 = test system: CP250
Summary of the method: as §1

CP252 = test system: CP252
Summary of the method: as §1

CP265 = test system: CP265
Summary of the method: as §1

CP194 = test system: CP194
Summary of the method: as §1

CP201 = test system: CP201
Summary of the method: as §1

CP211 = test system: CP211
Summary of the method: as §1

CP215 = test system: CP215
Summary of the method: as §1

CP237 = test system: CP237
Summary of the method: as §1

CP256 = test system: CP256
Summary of the method: as §1

CP260 = test system: CP260
Summary of the method: as §1

CP268 = test system: CP268
Summary of the method: as §1

CP269 = test system: CP269
Summary of the method: as §1

CP286 = test system: CP286
Summary of the method: as §1

CP291 = test system: CP291
Summary of the method: as §1

Measured: Potency
Potency is read from the fitted curve at half-maximal effect.

CC/C(=C(\c1ccccc1)c1ccc(OCCN(C)C)cc1)c1ccccc1
inactive: CP203 | CP262 | CP266
active: CP217 11.2 µM

CC(=O)O[C@]1(C(C)=O)CC[C@H]2[C@@H]3C=C(Cl)C4=CC(=O)[C@@H]5C[C@@H]5[C@]4(C)[C@H]3CC[C@@]21C
inactive: CP238 | CP247 | CP250 | CP252 | CP265

COc1ccccc1N1CCN(CCCNc2cc(=O)n(C)c(=O)n2C)CC1
inactive: all assays above

Cc1cccc(C)c1OCC(C)N (stereo not given)
active: CP237 6.31 µM
not listed: CP203 | CP266 | CP265 | CP194 | CP268 | CP269 | CP291
inactive: all other assays above

O=C(O)c1c(Cl)c(Cl)c(Cl)c(Cl)c1-c1c2cc(I)c(=O)c(I)c-2oc2c(I)c(O)c(I)cc12
inactive: all assays above

O=C1NC(=O)C(c2ccccc2)(c2ccccc2)N1
inactive: all assays above

O=C(O)c1cc(-c2ccccc2)nc2ccccc12
not listed: CP266
inactive: all other assays above

CCN1CCC[C@H]1CNC(=O)c1cc(S(N)(=O)=O)ccc1OC
inactive: all assays above

CC1(C)O[C@H]2C[C@@H]3[C@H]4CCC5=CC(=O)C=C[C@]5(C)[C@@]4(F)[C@@H](O)C[C@]3(C)[C@]2(C(=O)CO)O1
not listed: CP266
inactive: all other assays above

CN(C)CCC(c1ccccc1)c1ccccn1 (stereo not given)
active: CP265 12.6 µM
not listed: CP203 | CP194 | CP215 | CP268 | CP269 | CP291
inactive: all other assays above

NCCS
inactive: all assays above

CC(=O)N[C@@H](CS)C(=O)O
inactive: all assays above

C[C@@H](O)[C@H]1C(=O)N2C(C(=O)O)=C(S[C@@H]3CN[C@H](C(=O)N(C)C)C3)[C@H](C)[C@H]12
inactive: all assays above

CC(=O)c1ccc(S(=O)(=O)NC(=O)NC2CCCCC2)cc1
inactive: all assays above

CCCNC(=O)NS(=O)(=O)c1ccc(Cl)cc1
inactive: all assays above

Cc1cnc(C(=O)O)c[n+]1[O-]
not listed: CP266 | CP260
inactive: all other assays above

O=c1[nH]cnc2c1ncn2[C@H]1CC[C@@H](CO)O1
not listed: CP265 | CP260
inactive: all other assays above

C[N+](C)(C)CCCCCC[N+](C)(C)C
inactive: all assays above

O=C(O)Cc1cccc2ccccc12
inactive: all assays above

COc1ccc(Cc2nccc3cc(OC)c(OC)cc23)cc1OC
not listed: CP247 | CP215
inactive: all other assays above

CCCCCN(C)CCC(O)(P(=O)(O)O)P(=O)(O)O
inactive: all assays above

CCN(CC)C(=O)c1ccc(O)c(OC)c1
inactive: all assays above

CCN(CC)CCOC(=O)c1ccc(N)cc1
inactive: all assays above

Clc1ccc(Cn2c(CN3CCCC3)nc3ccccc32)cc1
not listed: CP215 | CP237 | CP260
inactive: all other assays above

CCCCC1C(=O)N(c2ccccc2)N(c2ccccc2)C1=O
inactive: CP203

O=C(NCCN1CCOCC1)c1ccc(Cl)cc1
inactive: all assays above

NC(N)=Nc1nc(CSCC/C(N)=N/S(N)(=O)=O)cs1
inactive: all assays above

CC(=O)CCCCn1c(=O)c2c(ncn2C)n(C)c1=O
inactive: all assays above

O=C1NCC2(CCN(CCc3ccccc3)CC2)O1
not listed: CP260
inactive: all other assays above

— PubChem BioAssay (NCATS)
